Assay results from the supplement of paper PMC12808144.
Values without a mark were called inactive.

The molecules below were run on Mel-DCC-11-R (assay: cell viability relative to DMSO control (fraction of DMSO control); higher = less cytotoxic, active = 0.8 or less). Settings: 1 µM; 120 h; vemurafenib co-treatment 0 µM.
Experimental: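 Same 315-drug TargetMol library at 1 µM in duplicate, 120 h, ATPlite luminescence normalised to DMSO controls, on the vemurafenib-resistant subline Mel-DCC-11-R cultured alone or with 8 µM vemurafenib co-treatment (Mel-DCC-11-R + V).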

First: CCC1(c2ccc(N)cc2)CCC(=O)NC1=O (stereo not given) [Aminoglutethimide]
Second: C=C1C[C@@H]2[C@H](CC[C@]3(C)C(=O)CC[C@@H]23)[C@@]2(C)C=CC(=O)C=C12 [Exemestane]
The cell viability of the first is lower: 1.08 for the first, 1.09 for the second.

First: Cl.Cn1c(CCCC(=O)O)nc2cc(N(CCCl)CCCl)ccc21 [Bendamustine hydrochloride]
Second: O=C(O)CCCc1ccc(N(CCCl)CCCl)cc1 [Chloroambucil]
The cell viability of the first is lower: 0.822 for the first, 0.906 for the second.

Going from O.O=P1(N(CCCl)CCCl)NCCCO1 (stereo not given) [Cyclophosphamide monohydrate] to N[C@@H](Cc1ccc(N(CCCl)CCCl)cc1)C(=O)O [Melphalan], the cell viability rises from 0.857 to 1.17.

Compared with CC(O)(CS(=O)(=O)c1ccc(F)cc1)C(=O)Nc1ccc(C#N)c(C(F)(F)F)c1 (stereo not given) [Bicalutamide], COC(=O)Nc1nc2ccccc2[nH]1 [Carbendazim] is lower in cell viability: 1.02 for the first, 0.917 for the second.

First: NCCC(O)(P(=O)([O-])O)P(=O)([O-])O.[Na+].[Na+] [Pamidronate disodium salt]
Second: CCCCCN(C)CCC(O)(P(=O)([O-])O)P(=O)(O)O.[Na+] [Ibandronate sodium]
The cell viability of the first is higher: 1.02 for the first, 0.82 for the second.

Going from C[C@]12CC[C@@H]3c4ccc(OC(=O)N(CCCl)CCCl)cc4CC[C@H]3[C@@H]1CC[C@@H]2OP(=O)([O-])[O-].[Na+].[Na+] [Estramustine phosphate sodium] to C[C@]12CCC(=O)C(O)=C1CC[C@@H]1[C@@H]2CC[C@]2(C)C(=O)CC[C@@H]12 [Formestane], the cell viability falls from 1.01 to 0.922.

Compared with Cl.N[C@@H]1C[C@H]1c1ccccc1 [Tranylcypromine (2-PCPA) hydrochloride], CNC(=O)Oc1ccccc1OC(C)C [Propoxur] is lower in cell viability: 0.9 for the first, 0.827 for the second.

First: NCCCNCCSP(=O)(O)O [Amifostine]
Second: CCC1=C[C@H]2CN3CCc4c([nH]c5ccccc45)[C@](C(=O)OC)(C2)[C@H]13 [Catharanthine]
The cell viability of the first is higher: 0.934 for the first, 0.906 for the second.

Going from C/C=C(\C)C(=O)N[C@@H](c1ccccc1)[C@@H](O)C(=O)O[C@H]1C[C@@]2(O)[C@@H](OC(=O)c3ccccc3)[C@@H]3[C@]4(OC(C)=O)CO[C@@H]4C[C@H](O)[C@@]3(C)C(=O)[C@H](OC(C)=O)C(=C1C)C2(C)C [Cephalomannine] to Cn1cc(C2=C(c3cn(C4CCN(Cc5ccccn5)CC4)c4ccccc34)C(=O)NC2=O)c2ccccc21 [Enzastaurin], the cell viability rises from 0.99 to 1.06.

Compared with O=[As]O[As]=O (stereo not given) [Arsenic oxide (3)], C[C@]12CC[C@H]3[C@@H](CC[C@@]45O[C@@H]4C(O)=C(C#N)C[C@]35C)[C@@H]1CC[C@@H]2O [Trilostane] is higher in cell viability: 0.971 for the first, 1.03 for the second.

Same assay, conditions: 1 µM; 120 h; vemurafenib co-treatment 8 µM

Going from CCC1(c2ccc(N)cc2)CCC(=O)NC1=O (stereo not given) [Aminoglutethimide] to C=C1C[C@@H]2[C@H](CC[C@]3(C)C(=O)CC[C@@H]23)[C@@]2(C)C=CC(=O)C=C12 [Exemestane], the cell viability rises from 1.04 to 1.13.

Compared with Cl.Cn1c(CCCC(=O)O)nc2cc(N(CCCl)CCCl)ccc21 [Bendamustine hydrochloride], O=C(O)CCCc1ccc(N(CCCl)CCCl)cc1 [Chloroambucil] is higher in cell viability: 1.04 for the first, 1.11 for the second.

Compared with O.O=P1(N(CCCl)CCCl)NCCCO1 (stereo not given) [Cyclophosphamide monohydrate], N[C@@H](Cc1ccc(N(CCCl)CCCl)cc1)C(=O)O [Melphalan] is higher in cell viability: 1.03 for the first, 1.11 for the second.

Going from CC(O)(CS(=O)(=O)c1ccc(F)cc1)C(=O)Nc1ccc(C#N)c(C(F)(F)F)c1 (stereo not given) [Bicalutamide] to COC(=O)Nc1nc2ccccc2[nH]1 [Carbendazim], the cell viability falls from 1.12 to 1.05.

Going from NCCC(O)(P(=O)([O-])O)P(=O)([O-])O.[Na+].[Na+] [Pamidronate disodium salt] to CCCCCN(C)CCC(O)(P(=O)([O-])O)P(=O)(O)O.[Na+] [Ibandronate sodium], the cell viability falls from 0.981 to 0.935.

First: C[C@]12CC[C@@H]3c4ccc(OC(=O)N(CCCl)CCCl)cc4CC[C@H]3[C@@H]1CC[C@@H]2OP(=O)([O-])[O-].[Na+].[Na+] [Estramustine phosphate sodium]
Second: C[C@]12CCC(=O)C(O)=C1CC[C@@H]1[C@@H]2CC[C@]2(C)C(=O)CC[C@@H]12 [Formestane]
The cell viability of the first is higher: 1.11 for the first, 1.02 for the second.

Going from NCCCNCCSP(=O)(O)O [Amifostine] to CNC(=O)Oc1ccccc1OC(C)C [Propoxur], the cell viability falls from 1.21 to 0.985.

Compared with Cn1cc(C2=C(c3cn(C4CCN(Cc5ccccn5)CC4)c4ccccc34)C(=O)NC2=O)c2ccccc21 [Enzastaurin], CCC1=C[C@H]2CN3CCc4c([nH]c5ccccc45)[C@](C(=O)OC)(C2)[C@H]13 [Catharanthine] is lower in cell viability: 1.24 for the first, 0.983 for the second.

First: O=[As]O[As]=O (stereo not given) [Arsenic oxide (3)]
Second: C[C@]12CC[C@H]3[C@@H](CC[C@@]45O[C@@H]4C(O)=C(C#N)C[C@]35C)[C@@H]1CC[C@@H]2O [Trilostane]
The cell viability of the first is lower: 0.951 for the first, 1.05 for the second.

Cl.N[C@@H]1C[C@H]1c1ccccc1 [Tranylcypromine (2-PCPA) hydrochloride] was tested, and the cell viability was 0.694 (active).
In the case of C/C=C(\C)C(=O)N[C@@H](c1ccccc1)[C@@H](O)C(=O)O[C@H]1C[C@@]2(O)[C@@H](OC(=O)c3ccccc3)[C@@H]3[C@]4(OC(C)=O)CO[C@@H]4C[C@H](O)[C@@]3(C)C(=O)[C@H](OC(C)=O)C(=C1C)C2(C)C [Cephalomannine], the cell viability is reported as 0.638 (active).
